# This is a sample that favours compounds with a hit; in the whole collection about 2.6% have one here.
# 697 NFkB inh: inhibitors of the PMA/ionomycin-induced NF-kB reporter in 697 B cells; 697 B-cell NF-kB luciferase reporter, 16 h; inhibition, % at 4 µM; hit rate 0.33% among 330,000; in the data active = inhibition above about 35%
# Gli-Sufu block: Gli-Sufu pathway antagonism; hit rate 0.74% among 340,000; inhibition, % at 5 µM; Sufu-KO-LIGHT fibroblasts, Gli luciferase reporter luminescence;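 active = inhibition above about 55%, limit read from the data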
# NR2F2 inh: inhibitors of human COUP-TFII (NR2F2); hit rate 0.7% among 370,000; inhibition, % at 8.6 µM; HEK293T NGFI-A luciferase reporter, luminescence;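 active = inhibition above a per-plate cutoff, mean inhibition of test wells between control levels plus 3 SD, cut at about 38% in these data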;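 also: cells cotransfected with COUP-TFII expression vector driving the NGFI-A reporter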
# Target sequence (P24468 whole entry, looked up): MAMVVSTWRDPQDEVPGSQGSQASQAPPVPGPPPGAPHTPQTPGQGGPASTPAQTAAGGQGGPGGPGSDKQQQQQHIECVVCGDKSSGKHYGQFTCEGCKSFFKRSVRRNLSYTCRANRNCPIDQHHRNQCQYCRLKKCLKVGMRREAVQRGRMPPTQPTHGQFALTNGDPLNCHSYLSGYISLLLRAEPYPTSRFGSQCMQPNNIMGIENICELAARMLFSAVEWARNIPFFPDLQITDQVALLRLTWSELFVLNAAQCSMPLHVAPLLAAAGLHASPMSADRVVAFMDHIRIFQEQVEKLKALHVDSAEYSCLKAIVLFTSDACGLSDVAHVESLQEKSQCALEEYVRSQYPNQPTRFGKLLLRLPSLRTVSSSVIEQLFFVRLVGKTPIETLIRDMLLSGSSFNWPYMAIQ
# Cardio protect: myocardial damage modulation in H9c2 cells. H9c2 cardiomyocytes, H2O2 injury protection, ATPLite, 2 h. protection from H2O2 cell death, % at 20 µM. hit rate 0.63% among 360,000. AID 588492;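 active = compounds giving at least 50% protection of heart cells from peroxide-induced death in the single-dose screen, raw or plate-pattern-corrected value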
# Jurkat NFkB inh: lowers PMA/ionomycin-induced NF-kB signal in Jurkat cells. hit rate 0.53% among 330,000. inhibition, % at 4 µM. AID 435003. PMA/ionomycin-induced NF-kB luciferase reporter, luminescence; in the data active = inhibition above about 50%
# H9c2 TAG inh: reduces triacylglycerol accumulation in H9c2 cells; Nile Red lipid (TAG) fluorescence; cells loaded with 200 µM oleic acid; AID 651582; hit rate 0.66% among 230,000; inhibition, % at 12.5 µM;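 active = pattern-corrected inhibition of lipid staining of at least 50% with the nuclear-stain viability signal not falling by more than 50%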
# Numbers stand for hits; i = inactive; nt = no result given.
SMILES,697 NFkB inh,Gli-Sufu block,NR2F2 inh,Cardio protect,Jurkat NFkB inh,H9c2 TAG inh
CCN1C/C(=C\c2cccc([N+](=O)[O-])c2)C(=O)/C(=C/c2cccc([N+](=O)[O-])c2)C1,nt,i,i,i,nt,nt
CCOC(=O)[C@]12CCCCC/C=C\1N(Cc1ccc(OC)cc1)C(=O)[C@H]2CC(=O)NCC12CC3CC(CC(C3)C1)C2,nt,nt,i,nt,nt,nt
CCOC(=O)c1cnc(-n2nc(C)cc2C)nc1Nc1ccc(OC)cc1,i,i,i,50,i,nt
O=C(N/N=C/c1ccc(O)c(O)c1)c1cc(-c2ccccc2)nc2ccccc12,i,i,i,61,i,i
COC(=O)Nc1nc(-c2ccccc2)c(C(=O)c2ccc(Cl)cc2)s1,i,i,i,i,i,nt
CCOc1ccc(-n2c(SCC(=O)Nc3ccc4cn[nH]c4c3)nnc2-c2ccncc2)cc1,nt,nt,i,nt,nt,nt
COc1cc(NC(=O)c2ccco2)c(C(=O)OCC(=O)c2c[nH]c3ccccc23)cc1OC,i,i,i,66,i,i
O=C(Cn1cnc2ccccc2c1=O)N1CCN(Cc2ccc(F)cc2)CC1,nt,nt,i,nt,nt,nt
COc1ccc(/C(C)=N/NC(=O)c2cccc(S(=O)(=O)N3CCCC3)c2)c(O)c1,i,i,i,70,i,i
Clc1ccccc1C=NNc1ccccn1,nt,i,i,i,nt,i
COc1ccccc1C(=O)NC1CCCCN(Cc2cccc(C(F)(F)F)c2)C1=O (stereo not drawn),nt,nt,i,nt,nt,nt
CCOC(=O)/C(N=Nc1ccc(C(=O)O)cc1[N+](=O)[O-])=C(\C)O,i,i,i,i,i,i
Cc1ccccc1NC(=O)N(C)[C@H]1C[C@H]2c3[nH]c4c(-c5ccccc5)cccc4c3CCN2C[C@H]1[C@H](C)O,nt,nt,i,nt,nt,nt
C=CCN1[C@@H](Cc2ccccc2)COc2cccc(F)c2S1(=O)=O,nt,nt,i,nt,nt,nt
Brc1ccc(-c2nn3c(-c4ccco4)nnc3s2)o1,i,i,i,93.8,i,nt
Cc1ccccc1NS(=O)(=O)c1ccc(C(=O)NCCCN2CCOCC2)cc1,i,i,i,i,i,i
CCC(=O)c1cn(CC(=O)Nc2cccc(C)c2C)c2ccccc12,i,73,i,i,i,i
CC1(C)C2CC=C(/C=N/NC(=S)Nc3cccnc3)C1C2 (stereo not drawn),i,i,i,i,i,i
Cc1cc(OCC(C)CN2CCC(C(O)(c3ccccc3)c3ccccc3)CC2)ccc1Br (stereo not drawn),nt,nt,i,nt,nt,nt
CCOC(=O)c1ccccc1NC(=O)c1ccc2c(=O)n3c(nc2c1)CCCCC3,i,i,i,51,i,i
O=C(NCC(=O)N(Cc1cccs1)C(C(=O)NC1CCCC1)c1ccco1)c1cccs1 (stereo not drawn),i,i,i,59.3,i,i
Cc1cc(C)cc(N=c2c([N+](=O)[O-])nn(-c3ccc4c(c3)OCCO4)n2O)c1,i,i,i,i,i,i
O=C(c1ccccc1)N1CCC(Oc2cccnc2)CC1,nt,nt,i,nt,nt,nt
Cc1c(N/N=C(\C#N)C(=O)c2ccccc2)c(=O)n(-c2ccccc2)n1C,nt,i,i,i,nt,nt
CC(=O)N1CCN(c2ccccc2NC(=O)COc2cc(C)ccc2C(C)C)CC1,i,i,i,66,i,nt
SMILES,697 NFkB inh,Gli-Sufu block,NR2F2 inh,Cardio protect,Jurkat NFkB inh,H9c2 TAG inh
COC(=O)[C@]12C[C@H](CC(=O)NCc3cccs3)C(=O)N(CCC3=CCCCC3)C1=C[C@H](C1CCCC1)O[C@@H]2C,nt,nt,i,nt,nt,nt
CC(=O)Nc1nc(C)c(-c2csc(Nc3cccc(C(C)=O)c3)n2)s1,i,i,i,66,i,nt
Cn1c2c(c(=O)[nH]c1=O)C(c1cccc(O)c1)C1=C(N2)c2ccccc2C1=O (stereo not drawn),nt,56,i,i,nt,i
O=C(CCCSc1ccccc1)Nc1nc(-c2ccccn2)cs1,i,i,i,64.4,i,i
CCCNC(=O)c1ccc2c(=O)c(O)c(-c3ccsc3)[nH]c2c1,i,i,nt,51,i,i
CCCn1c(/C=N/Nc2nc3ccccc3[nH]2)nc2ccccc21,nt,i,i,i,nt,i
Cc1[nH]c2ccccc2c1/C=N/Nc1ccccc1[N+](=O)[O-],i,i,i,i,i,60
COC(=O)c1[nH]c2ccccc2c1NC(=O)CNC1CCCCC1,i,i,i,86,i,i
COc1ccc(O)c(/C=N/NC(=O)c2cccc(N3CCCC3=O)c2)c1,i,i,i,i,i,nt
COc1cccc2cc(-c3nnc(SCC(=O)Nc4nc(C)cs4)n3C)oc12,i,i,i,69,i,i
C[C@H]1CN([C@@H](C)CO)C(=O)c2cccc(NC(=O)Nc3ccc(C(F)(F)F)cc3)c2O[C@@H]1CN(C)Cc1ccc(Cl)c(Cl)c1,i,i,i,i,i,56
N#CC1(NC(=O)COC(=O)Cn2[nH]c(=O)c3ccccc3c2=O)CCCCC1,i,i,i,74,i,i
Cc1c(C(=O)OC2CCCC2C)[nH]c2c1C(=O)CCC2 (stereo not drawn),i,i,i,i,i,nt
O=C(c1ccccc1)c1ccc2nc(-c3ccc(NC(=O)c4ccccc4F)cc3)[nH]c2c1,i,i,i,i,i,58
OCC1CCCCN1CCNCc1cn[nH]c1-c1cccc2ccccc12 (stereo not drawn),i,i,i,i,i,i
COc1cccc(OC)c1C(=O)N1CCN(Cc2ccc3c(c2)OCO3)CC1,i,i,i,i,i,i
CCCC(=O)Nc1ccc2nc(SCC(=O)N3CCCC3)sc2c1,i,i,i,i,i,i
Cc1cc2c(N=O)c(NO)ccc2[nH]1,i,i,nt,57.1,i,nt
Cc1ccc(NC(=O)C2CCN(c3ncccn3)CC2)cc1C,nt,nt,i,nt,nt,nt
COc1ccc(-c2cc(-c3nc4ccccn4c3NCc3ccccc3)ccc2OC)cc1,i,90,101,i,i,i
COc1cccc(/C=N/NC(=O)CSCC(=O)Nc2ccccc2)c1O,i,i,i,55.2,i,nt
CCN(CCCNC(=O)c1cn(CC)c2ccc(S(=O)(=O)N(C)C)cc2c1=O)c1cccc(C)c1,i,i,i,i,i,56
COc1cccc(CN(C)C(=O)C(Cc2ccccc2)NC(=O)c2ccccc2)c1OC (stereo not drawn),i,i,i,57.2,i,i
Cc1ccc(C=NNc2nc3c([nH]2)c(=O)n(C)c(=O)n3C)cc1,nt,i,i,70,nt,i
CCOC(=O)[C@]12CCCCC/C=C\1N(CCc1ccc(Cl)cc1)C(=O)[C@H]2CC(=O)NCc1cccc(C(F)(F)F)c1,nt,nt,i,nt,nt,nt
SMILES,697 NFkB inh,Gli-Sufu block,NR2F2 inh,Cardio protect,Jurkat NFkB inh,H9c2 TAG inh
COc1ccc(C(=O)c2[nH]c(N)c(C(=O)c3ccccc3)c2-c2ccc(OC)c(OC)c2)cc1,nt,nt,i,nt,nt,nt
COc1ccc(CCNC(=O)C(=O)NCC2CCCN2S(=O)(=O)c2ccccc2)cc1OC (stereo not drawn),i,i,i,73.5,i,i
O=C(NCCC1=CCCCC1)C1CCN(S(=O)(=O)c2ccccc2[N+](=O)[O-])CC1,nt,nt,i,nt,nt,nt
Brc1ccc(-c2nn3c(-c4ccccn4)nnc3s2)o1,i,i,i,52.2,i,i
COC(=O)[C@]12C[C@H](CC(=O)NCc3ccccc3)C(=O)N(Cc3cccc4ccccc34)C1=C[C@H](C(C)(C)C)O[C@@H]2C,nt,nt,i,nt,nt,nt
O=C(c1ccc(F)cc1F)N(Cc1ccccn1)CC1CCCO1 (stereo not drawn),nt,nt,i,nt,nt,nt
O=C(CSc1nc2ccccc2o1)NN=C/C=C/c1ccccc1,nt,nt,i,nt,nt,nt
COc1ccc2oc(C(=O)Nc3ccc(C)cn3)c(C)c2c1,i,i,i,i,i,i
CCCn1c(=O)c(C(=O)Nc2ccccc2)c(O)c2ccccc21,i,i,i,57,i,i

# Screens deposited in PubChem by several laboratories.
